Source: PubChem BioAssay (National Center for Advancing Translational Sciences (NCATS))
Shown are actives, neighbours in structure and some others; about 2.8% of the full set was active somewhere.
GLP1R ag – agonists of human GLP-1 receptor | 0.007% of 380,000 active | Potency, µM (doses to about 45.6 µM), hits mostly activators | AID 624172 | HEK293 GLP-1R CRE-luciferase, luminescence, 4-6 h; cells express a hypersensitive GLP-1R form | P43220
KCNH2 WT inh – blocks the wildtype human KCNH2 potassium channel; 0.37% of 340,000 active; U2OS, BacMam KCNH2, thallium flux FluxOr; active compounds read low; activity change, % at 1.84 µM;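 active = maximum activity change below -70%; inconclusive = maximum activity change between -70% and -50%; inactive = maximum activity change above -50%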
Target sequence (Q12809 whole entry, looked up): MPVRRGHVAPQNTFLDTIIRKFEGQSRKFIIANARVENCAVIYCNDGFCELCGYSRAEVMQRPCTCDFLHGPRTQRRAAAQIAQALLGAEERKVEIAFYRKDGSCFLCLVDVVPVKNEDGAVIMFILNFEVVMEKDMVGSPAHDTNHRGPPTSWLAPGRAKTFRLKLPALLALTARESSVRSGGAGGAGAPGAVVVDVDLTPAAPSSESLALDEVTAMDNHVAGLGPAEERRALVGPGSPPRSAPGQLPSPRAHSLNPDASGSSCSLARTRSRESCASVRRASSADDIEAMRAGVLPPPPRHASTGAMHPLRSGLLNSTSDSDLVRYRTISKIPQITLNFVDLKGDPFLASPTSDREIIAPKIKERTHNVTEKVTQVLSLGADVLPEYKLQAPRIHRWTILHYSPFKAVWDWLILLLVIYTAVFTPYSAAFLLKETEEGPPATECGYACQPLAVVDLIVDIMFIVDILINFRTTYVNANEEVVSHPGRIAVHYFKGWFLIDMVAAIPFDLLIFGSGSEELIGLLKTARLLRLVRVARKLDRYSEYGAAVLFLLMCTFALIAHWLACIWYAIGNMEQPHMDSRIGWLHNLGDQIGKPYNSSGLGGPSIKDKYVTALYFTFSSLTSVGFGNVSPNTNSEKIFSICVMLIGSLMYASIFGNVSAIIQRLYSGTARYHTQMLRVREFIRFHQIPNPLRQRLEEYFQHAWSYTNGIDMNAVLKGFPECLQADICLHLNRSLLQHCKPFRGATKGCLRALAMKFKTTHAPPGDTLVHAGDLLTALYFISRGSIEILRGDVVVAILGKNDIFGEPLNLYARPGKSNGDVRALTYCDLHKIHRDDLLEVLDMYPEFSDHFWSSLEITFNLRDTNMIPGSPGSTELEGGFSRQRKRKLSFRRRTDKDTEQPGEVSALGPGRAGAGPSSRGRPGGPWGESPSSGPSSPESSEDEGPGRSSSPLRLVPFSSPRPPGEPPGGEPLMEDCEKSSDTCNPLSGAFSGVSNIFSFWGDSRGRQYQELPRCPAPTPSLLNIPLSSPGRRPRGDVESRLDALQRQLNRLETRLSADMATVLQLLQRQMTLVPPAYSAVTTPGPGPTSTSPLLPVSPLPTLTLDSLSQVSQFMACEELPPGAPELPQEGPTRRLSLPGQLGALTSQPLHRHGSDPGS
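U2OS cells were transduced with wild-type KCNH2 virus (2.03 x 10^8 / mL) for 4 h at room temperature, then cultured overnight at 37 C. Thallium flux was read with FluxOr dye. Rate constants were normalized to DMSO controls.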
GLS inh – blocks human kidney-isoform glutaminase activity. GLS enzymatic activity, qHTS titration. Potency, µM (series often up to 45.5 µM), most hits filed as inhibitors. 0.21% of 410,000 active. AID 624170
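hKGA in 45 mM KH2PO4 pH 8.2, 0.02% Tween-20 with pin-transferred compounds; 1 mM L-glutamine (stock) plus glutamate oxidase/HRP/Amplex Red coupling added. Fluorescence read initially and after 30 min at RT.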
GLP1R inv ag – inverse agonists of human GLP-1 receptor. P43220. Potency, µM (series often up to 38.3 µM), most hits filed as inhibitors. 1.6% of 410,000 active. HEK293 GLP-1R CRE-luciferase, luminescence, 24 h; GLP-1R form is constitutively active; note: nearly all actives have a fitted effect of over 55% in size
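Inverse agonism was detected as reduced cAMP-driven luciferase luminescence after 24 h compound treatment. The cells were HEK293 clones expressing constitutively active human GLP-1R with the reporter. Reporter-only and GPR119 cell lines served as counterscreen controls.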
HEK293 tox – cytotoxic in the GLP-1 receptor inverse agonist counter-screen. HEK293 cAMP-luciferase reporter cells, luminescence, 24 h. Potency, µM (series often up to 38.3 µM), most hits filed as inhibitors. 0.13% of 410,000 active;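 note: loss of luciferase light is scored as toxicity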
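Seeding density was 200 cells/uL; after overnight-length (12 h) culture, 23 nL compounds went on for 24 h at 37 °C. Readout used a luciferase detection reagent, luminescence taken after 12 min at room temperature.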
KCNH2 3.1 block – blocks the human KCNH2 3.1 channel isoform; activity change, % (tested at about 1.8 µM); 0.95% of 340,000 active; U2OS KCNH2 3.1, thallium flux FluxOr; active compounds read low; AID 720553;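 active = maximum activity change below -70%; inconclusive = maximum activity change from -70% to -50%; inactive = maximum activity change above -50%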;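 note: thallium influx rate constant from kinetic fluorescence after stimulation buffer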
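Kinetic fluorescence (2 min after stimulation buffer) measures Tl+ influx through KCNH2 3.1 expressed by viral transduction in U2OS cells; the rate constant is normalized against DMSO controls serving as positive and negative references.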
Numbers stand for hits; 0 = inactive; ? = inconclusive; - = no result given; ! = not confirmed by another sample; [ ] = remark or other dose. Unless noted, calls come from the whole dose curve; as a rule, active = well fitted curve in the direction sought with a large enough effect; inconclusive = small, poorly fitted or top-dose-only effect, or another doubt; inactive = no such curve, though single readings can be large; an effect the other way counts as inactive or inconclusive.

SMILES | GLP1R ag | KCNH2 WT inh | GLS inh | GLP1R inv ag | HEK293 tox | KCNH2 3.1 block
COc1ccccc1/C=C/CN1CCC(n2nccc2NC(=O)C2CC2)CC1 | 0 | 0 | 0 | 0 | 0 | 0
CC(=NCCc1c(C)[nH]c2ccc(C)cc12)C1=C(O)CC(c2ccccc2)CC1=O (centres undefined) | 0 | 0 | 0 | 3.5µM | ? | 0
COc1cccc(CNS(=O)(=O)c2ccc3c(c2)N(C(C)=O)CCO3)c1 | 0 | 0 | 0 | 0 | 0 | 0
CCN(CCNC(=O)C1CCCN(Cc2nc(-c3ccc(OC)cc3)oc2C)C1)c1ccccc1 (centres undefined) | 0 | 0 | 0 | 0 | ? | 0
Cc1cccc(NC(=O)c2cc3c(=O)n(Cc4ccco4)ccc3nc2C)c1 | - | - | 0 | ? | 0 | -
CC(=O)NC(c1cccc([N+](=O)[O-])c1)c1ccc2cccnc2c1O (centres undefined) | 0 | 0 | 0 | ? | ? | 0
O=C(Nc1ccncc1)C1CCCN(S(=O)(=O)c2cccc3cccnc23)C1 (centres undefined) | 0 | 0 | 0 | 1.8µM | 0 | 0
CCN(CC)S(=O)(=O)c1cccc(C(=O)N[C@H](C(=O)O)C(C)C)c1 | 0 | -170 | 0 | 0 | 0 | 0
O=C(NCCC1=CCCCC1)C1CCCN(S(=O)(=O)c2cccc3cccnc23)C1 (centres undefined) | 0 | 0 | 0 | 7.9µM | ? | 0
O=C(N/N=C/c1ccc(O)c(O)c1)c1cccc(S(=O)(=O)N2CCCC2)c1 | 0 | 0 | 11µM | 0 | 0 | 0
CCOc1ccc(CN(CCO)CCO)cc1[N+](=O)[O-] | 0 | 0 | 0 | 0 | 0 | -76
Cc1ccc2c(c1)-c1c(cnc3cc(-c4ccc(Cl)cc4)nn13)CO2 | 0 | - | 0 | 0 | 0 | -
Cc1nc(N2CCCCC2)c2c(C)c(C(=O)Nc3ccc4c(c3)OCCO4)sc2n1 | 0 | 0 | 0 | 5.62µM | 0 | 0
Cc1cccc2cc(CN(CCCO)C(=O)Nc3cccc(Cl)c3)c(=O)[nH]c12 | 0 | 0 | 0 | 11.2µM | 0 | 0
O=C(COc1ccc(Cl)cc1)N1CCN(c2ccc([N+](=O)[O-])c(N3CCOCC3)c2)CC1 | 0 | 0 | 0 | 0 | 0 | -81.1
C/C(=N\Nc1nc(C(C)(C)C)cs1)c1ccccc1 | 0 | 0 | 0 | 8.9µM | 0 | 0
CC(C)(C)OC(=O)N[C@@H](C(=O)OC(C)(C)C)c1ccc2c(c1)OCO2 | 0 | 0 | 0 | ? | 0 | 0
O[C@@H](CNC[C@H](O)[C@H]1CCc2cc(F)ccc2O1)[C@@H]1CCc2cc(F)ccc2O1 | 0 | - | 0 | - | - | -
CSc1ncc(C(=O)NCc2ccc(C)cc2)c(C)n1 | - | - | 0 | 0 | 0 | -
Cc1ccc(C)c(NC(=S)NC(NC(=O)Cc2cccc3ccccc23)C(Cl)(Cl)Cl)c1 (centres undefined) | 0 | 0 | 0 | ? | 6.3µM | 0
O=C(NCc1ccc(C(F)(F)F)cc1)C1CC(c2ccccc2C(F)(F)F)=NO1 (centres undefined) | 0 | 0 | 0 | ? | 0 | 0
Cc1cc(NC(=O)CSCC(=O)N(C)Cc2ccc(Cl)cc2Cl)no1 | 0 | 0 | 0 | 0 | 0 | 0
Cc1ccccc1-c1noc(-c2cc(C(C)C)[nH]n2)n1 | - | - | 0 | ? | 0 | -
Cc1c(NS(=O)(=O)c2ccccc2)cc(Cl)c(O)c1C | 0 | 0 | 0 | 0 | 0 | 0
Cc1ccc(Cl)cc1N1CCN(C(=O)c2ccc3c(c2)N(Cc2ccccc2)CCS3)CC1 | - | - | 0 | 0 | 0 | -
SMILES | GLP1R ag | KCNH2 WT inh | GLS inh | GLP1R inv ag | HEK293 tox | KCNH2 3.1 block
COc1cc(C2CC(=O)Nc3c2c(=O)[nH]c2nc4ccccc4n32)ccc1O (centres undefined) | 0 | - | 0 | 0 | 0 | -
CC(NS(=O)(=O)c1ccccc1)C(=O)Nc1ccc2c(c1)OCCO2 (centres undefined) | 0 | 0 | 0 | 0 | 0 | 0
Clc1ccc(-c2csc(Nc3ccccc3)[n+]2Cc2ccco2)c(Cl)c1 | 0 | - | 0 | 2.8µM | 0 | 0
C=NC(C(=O)NC1C(=O)N2C1SC(C)(C)C2C(=O)O)c1ccccc1 (centres undefined) | 0 | - | 28µM | - | - | -
COc1ccc(C2c3ccc4ccccc4c3Oc3ncn(CCO)c(=N)c32)cc1 (centres undefined) | 0 | 0 | 0 | ? | 0 | 0
O=C(COc1ccc2ccccc2c1Br)N1CCCCC1 | 0 | 0 | 0 | 10µM | 0 | 0
Cc1ccc2c(c1)N(C(=O)CCC(=O)NCCCN1CCC(Cc3ccccc3)CC1)CCO2 | 0 | 0 | 0 | ? | 0 | -115.7
Cc1ccccc1NC(=O)CN1CCN(Cc2ccccc2)CC1 | 0 | 0 | 0 | 0 | ? | 0
CC(=O)c1ccc(Oc2cc(C)nc(N3CCOCC3)n2)cc1 | 0 | 0 | 0 | 0 | 0 | -136
COc1ccc(OCC(O)Cn2c(=N)n(CCN3CCCCC3)c3ccccc32)cc1 (centres undefined) | 0 | 0 | ? | 10µM! | ? | 0
O=C(Nc1cccc(-c2nnc(-c3ccco3)o2)c1)C(c1ccccc1)c1ccccc1 | 0 | 0 | 0 | 8.9µM | 0 | 0
C[n+]1ccc(/C=N/Nc2nc(Cl)c(C#N)c(Cl)c2Cl)cc1 | 0 | 0 | 0 | 0 | 10µM | 0
Cc1ccc2c(c1)N(C(=O)N1CCC(C(=O)Nc3cccc(F)c3)CC1)CCO2 | - | - | 0 | 0 | 0 | -
CO/N=C1\C[C@]2(C[C@@H]3C[C@H](C/C=C(/C)C[C@@H](C)/C=C\C=C4\CO[C@@H]5[C@@H](O)C(C)=C[C@@H](C(=O)O3)[C@]45O)O2)O[C@@H](/C(C)=C/C(C)C)[C@H]1C | 0 | - | 0 | - | - | -
CN(C)CCn1c2c(c(SCC(=O)Nc3cccc(C(F)(F)F)c3)nc1=O)CCCC2 | 0 | 0 | 0 | 10µM | 0 | 0
COc1ccc(Nc2ccccc2N)cc1 | 0 | 0 | 10µM | ? | 0[7.66 µM] | 0
O=C(c1ccccc1)C1N=NCC1c1ccc(Cl)cc1 (centres undefined) | 0 | 0 | 0 | 10µM | 0 | 0
CN(C(=O)CSc1nc2ccc(NC(=O)COc3ccccc3Cl)cc2s1)c1ccccc1 | - | - | 0 | 0 | 0 | -
Cc1ccc(C)c(N2CCN(S(=O)(=O)c3ccc(C(=O)N(C)C)s3)CC2)c1 | - | - | 0 | ? | 0 | -
O=C(C(O)c1ccccc1)N1CCN(S(=O)(=O)c2ccc(OC(F)(F)F)cc2)CC1 (centres undefined) | - | - | - | 0 | 0 | -
COCCn1c(C)cc(O)c(C(c2ccccc2)N2CCN(c3ccccc3)CC2)c1=O (centres undefined) | - | - | 0 | 0 | 0 | -
CCC(C)Nc1sc(S(=O)(=O)CC)nc1S(=O)(=O)c1ccc(C)cc1 (centres undefined) | - | - | 0 | 0 | 0 | -
COc1ccccc1C(=O)Nc1ccc(OCC(=O)N2CCCCC2C)cc1 (centres undefined) | 0 | 0 | 0 | 0 | 0 | 0
CCOc1cc(S(=O)(=O)N2CCN(S(=O)(=O)CC)CC2)c(OCC)cc1-n1cnnn1 | 0 | 0 | 0 | 0 | 0 | 0
O=C(Cc1nc2ccccc2[nH]1)c1ccc([N+](=O)[O-])cc1 | 0 | 0 | 0 | 0 | 0 | 0
Cc1cc(C)nc(NS(=O)(=O)c2ccc(NS(=O)(=O)c3ccsc3)cc2)n1 | 0 | 0 | 0 | 0 | 0 | -89
COc1c2c(cc3c1C(CC(O)Cc1ccccc1)N(C)CC3)OCO2 (centres undefined) | 0 | 0 | 0 | ? | ? | ?
Cc1ccc(Nc2nc(-c3cccnc3)nc3ccccc23)cc1 | 0 | 0 | 0 | ? | 0 | 0
